Measured values: PubChem BioAssay (NCI)
About 79,000 compounds went through this panel and 15% of them were active in at least one assay; those are over-represented in the sample as a whole. No stated cut-off is given here; in the data, active means growth inhibition above about 70%; inactive means the rest.

How the values were obtained:
[1] = NCI Yeast Anticancer Drug Screen. Data for the rad50 strain (AID 155);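 further: 0% = growth of vehicle-only cultures of the same strain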; settings: S. cerevisiae rad50 strain growth inhibition; at 50.0 µM; stronger effect = higher value
Procedure, shortened: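 Yeast carrying a defined DNA repair defect were exposed to test compounds, and growth was compared with vehicle-treated controls to give percent inhibition.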

[2] = NCI Yeast Anticancer Drug Screen. Data for the mec2-1 strain (AID 157); settings: S. cerevisiae mec2-1 strain, at 50.0 µM, stronger effect = higher value
Procedure, shortened: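 Each compound was tested on mec2-1 yeast, a strain altered in DNA damage repair or cell cycle control. Growth inhibition is reported relative to vehicle.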

[3] = NCI Yeast Anticancer Drug Screen. Data for the sgs1 mgt1 strain (AID 161);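 further: 0% = growth of cultures given vehicle only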; settings: S. cerevisiae sgs1 mgt1 strain, at 50.0 µM, stronger effect = higher value
Procedure, shortened: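 Read-out: growth inhibition vs vehicle controls. Cells: mutant yeast strain deficient in DNA damage repair.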

[4] = NCI Yeast Anticancer Drug Screen. Data for the cln2 rad14 strain (AID 165);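 further: 0% = growth equal to vehicle treated cultures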; settings: S. cerevisiae cln2 rad14 strain, at 50.0 µM, stronger effect = higher value
Procedure, shortened: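 Test compounds were added to cln2 rad14 yeast cultures; inhibition of growth was then determined by comparison with vehicle treatment.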

[5] = NCI Yeast Anticancer Drug Screen. Data for the bub3 strain (AID 167); settings: S. cerevisiae bub3 mutant strain, at 50.0 µM, stronger effect = higher value
Procedure, shortened: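 Compounds were applied to a genetically altered yeast strain carrying a cell-cycle control defect. Growth inhibition was scored against vehicle-treated controls.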

[6] = NCI Yeast Anticancer Drug Screen. Data for the mlh1 rad18 strain (AID 175); settings: S. cerevisiae mlh1 rad18 strain growth inhibition; at 50.0 µM; stronger effect = higher value
Procedure, shortened: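 Inhibition values reflect reduced growth of mutant yeast versus vehicle-treated controls following compound exposure; the mutations affect DNA damage repair.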

Measured: growth inhibition

O=C(c1cccc(C(=O)N(c2ccccc2)c2ccccc2)n1)N(c1ccccc1)c1ccccc1
inactive: [1] -47.5% | [2] -11.2% | [3] -32.1% | [4] 15.6% | [5] -11.8% | [6] -1.8%

Cc1ccc(S(=O)(=O)NC(CO)C(=O)O)cc1 (stereo not given)
inactive: [1] -1.1% | [2] -18.6% | [3] -30.4% | [4] -24.6% | [5] -46% | [6] -9.65%

N#CC(C#N)=CN1CCCC1
inactive: [1] -19.6% | [2] 9.4% | [3] -6.45% | [4] -12.3% | [5] -5.95% | [6] -1.7%

O=[N+]([O-])c1cccc(C2=NON(c3ncccn3)C3N=CC=CN23)c1 (stereo not given)
inactive: [1] 11.9% | [2] -17.7% | [3] 14.3% | [4] -4.9% | [5] -9.65% | [6] 26.1%

Clc1ccc2c(N3CCC(CCC4CCN(c5ncnc6cc(Cl)ccc56)CC4)CC3)ncnc2c1
inactive: [1] -17.9% | [2] -21.6% | [3] -7.4% | [4] -39.4% | [5] -14.6% | [6] -14.2%

O=C(NCCCl)NCc1ccco1
inactive: [1] -6.6% | [2] 0.9% | [3] -3.55% | [4] -39.2% | [5] -4.85% | [6] -0.9%

Cc1cnc(Sc2ncccc2[N+](=O)[O-])nc1
inactive: [1] 33% | [2] 5.75% | [3] 22.8% | [4] 25.6% | [5] -3.1% | [6] 6.7%

CC(=O)OCC1(C)CCC(C)CO1 (stereo not given)
inactive: [1] -21.4% | [2] -4.45% | [3] 7.8% | [4] 15.2% | [5] 1.1% | [6] 7%

CCOC(=O)NC(NC(=O)OCC)c1ccc(OC)cc1
inactive: [1] -7.7% | [2] -1.95% | [3] 1.75% | [4] 42.7% | [5] -6.55% | [6] -10.1%

CCCOC(=O)CC(CC(=O)OCCC)C(=O)OCCC
inactive: [1] -10.9% | [2] 0.55% | [3] -3.75% | [4] -13.4% | [5] 37.2% | [6] -2.5%

Cc1cn(C2CC(NO)C(CO[Si](C)(C)C(C)(C)C)O2)c(=O)[nH]c1=O (stereo not given)
inactive: [1] -3.75% | [2] -0.25% | [3] -3.45% | [4] -3.9% | [5] -30.4% | [6] -35.7%

C=C(C)CNC(C)=O
inactive: [1] -7.75% | [2] 3% | [3] 0% | [4] 0% | [5] 3.4% | [6] 1.95%

CC1=NN(C(=O)c2ccncc2)C(=O)C1N=Nc1ccc([N+](=O)[O-])cc1Cl (stereo not given)
inactive: [1] 47.1% | [2] 9.95% | [3] 21.3% | [4] -26.1% | [5] -2.1% | [6] 14.1%

Oc1cc(O)c2c(-c3c(O)c(-c4ccc(O)c(O)c4)[o+]c4cc(O)cc(O)c34)c(O)c(-c3ccc(O)c(O)c3)[o+]c2c1
inactive: [1] 44.4% | [2] 4.85% | [3] 9.6% | [4] 11.1% | [5] 22.7% | [6] 21.8%

CCN(CC)C1=C(C)S(=O)(=O)C1c1ccc(C)cc1 (stereo not given)
inactive: [1] -9.1% | [2] -12.6% | [3] -8.85% | [4] 5.6% | [5] -13.4% | [6] -2.15%

CCCCNC(=O)NC1CC(OC2CC(O)(C(C)=O)Cc3c(O)c4c(c(O)c32)C(=O)c2c(OC)cccc2C4=O)OC(C)C1O (stereo not given)
inactive: [1] 30.2% | [2] 14.9% | [3] 22.9% | [4] 0.8% | [5] 1.25% | [6] 29.9%

Nc1[nH]c(=O)nc2c1ncn2C1OC(CO)C(O)C1O (stereo not given)
inactive: [1] -10.3% | [2] -27.6% | [3] -12.3% | [4] -3.65% | [5] -4.25% | [6] -10.2%

CCOC(=O)N1N(C(=O)c2ccccc2)C(=O)CC1(C)C
inactive: [1] -3.15% | [2] 8.2% | [3] 1.5% | [4] -16.1% | [5] -6.8% | [6] -24.2%

Clc1ccc2c(c1)-c1c3c(nn1-c1ccccc1)-c1ccccc1SC3O2 (stereo not given)
inactive: [1] 23.3% | [2] 10.6% | [3] 17.9% | [4] 19.3% | [5] -1.5% | [6] -13.6%

Cc1cc(-c2cccc3ccccc23)c(C#N)c(=S)n1C1OC(CO)C(O)C(O)C1O (stereo not given)
inactive: [1] 14.1% | [2] 4.4% | [3] 47.4% | [4] 9.5% | [5] 15.8% | [6] 33.6%
